The values that follow come from PubChem BioAssay AID504848 (National Center for Advancing Translational Sciences (NCATS), 2011).

Screen size: about 2,300 compounds; about 1,400 (61%) were called active. Inconclusive results (about 29%) are left out. So high a share suggests a set chosen from earlier hits. Some of the results follow. A number with no mark means an inactive call. Calls follow the shape of the dose curve; as a rule, active = well fitted inhibition curve with a large enough effect; inconclusive = small, poorly fitted or top-dose-only effect, or effect the other way; inactive = no such curve, though single readings can be large or run the other way.
% is scaled to controls: 0 for no effect and ±100 for the full control effect; potency is read from the fitted curve at half-maximal effect.

The test is described as follows: Confirmation screen for delayed death inhibitors of the malarial parasite plastid, 96 hour incubation. Also: nearly all actives have a fitted effect of over 60% in size. The note with it: P. falciparum luciferase growth in erythrocytes; series mostly up to 28.7 µM; activity change, negative = inhibition: at the top concentration. The method, boiled down: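 Two-generation (96 h, 37 C) exposure of P. falciparum carrying an integrated firefly luciferase reporter in erythrocytes, 0.1% parasitemia and 2% hematocrit final, Albumax-supplemented RPMI. Luminescence decrease measures growth inhibition.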
For the molecule `O=C(Nc1ccc(F)cc1)c1ccc(CN2CCc3ccccc3C2)cc1`, the Potency is 12.6 µM (active).
In the case of `CCN(CC)CCOC(=O)c1ccc(NC(=O)C(C)NC(=O)C23CC4CC(CC(C4)C2)C3)cc1` (stereo not given), the Potency is 12.6 µM (active).
Turning to `O=S(=O)(c1ccc(SCCO)nc1)N1CCOCC1`, the “activity change, negative = inhibition” value was 5.43%.
For the molecule `COc1ccc(CN2CCN(C(=O)c3ccc(CNS(=O)(=O)c4ccc(C)cc4)cc3)CC2)c(OC)c1OC`, the Potency was 11.2 µM (active).
On the same count and under the same terms, next, `CN(C)c1cc[n+](CC(=O)Nc2ccc(OC(F)F)cc2)cc1`: 1.58 µM (active); `Cc1ccc(N(Cc2ccco2)C(=O)c2ccc(N3CCCCC3)c([N+](=O)[O-])c2)cc1`: 10 µM (active); `COc1cc2c(cc1OC)CN(C(=O)COc1ccccc1[N+](=O)[O-])CC2`: 14.1 µM (active).
For the molecule `Cc1ccc(C(=O)c2cc([N+](=O)[O-])ccc2N2CCOCC2)c(C)c1`, the Potency is 14.1 µM (active).
For the molecule `Cc1ccc(S(=O)(=O)N2CCN(C(=O)c3cc(S(=O)(=O)N(C)C)ccc3N3CCCC3)CC2)c(C)c1`, the Potency was 8.91 µM (active).
Still for that read-out and setting: next, `COc1ccc(Cl)cc1NC(=O)c1noc(C)c1[N+](=O)[O-]`: 12.6 µM (active).
For the molecule `O=C(NCc1ccco1)c1cc2sccc2n1Cc1ccc(F)cc1`, the Potency is 11.2 µM (active).
Regarding `C=C1c2c(Cl)ccc(O)c2C(O)=C2C(=O)[C@]3(O)C(O)=C(C(N)=O)C(=O)[C@@H](N(C)C)[C@@H]3[C@@H](O)C12` (stereo not given in full), the Potency was 2 µM (active).
Regarding `CCOc1ccc(NC(=O)CC2C(=O)N(c3ccccc3)C(=O)N2CCOC)cc1` (stereo not given), the “activity change, negative = inhibition” value is -4.39%.
As for `O=C(NC1CCCCC1)C1CCN(c2nnnn2-c2ccccc2)CC1`, the Potency was 14.1 µM (active).
The same measure, in the same setting: next, `CCC(=O)Nc1ccc2c(c1)ncn2-c1ccccc1OC`: 11.2 µM (active).
Consider `Cc1cccc(N2CCN(S(=O)(=O)c3ccc4c(c3)NC(=O)CO4)CC2)c1C`, for which the Potency was 11.2 µM (active).
For `Cc1c(C)n2c(SCC(=O)Nc3ccc4c(c3)OCCO4)nnc2[nH]c1=O`, the Potency is 1.58 µM (active).
`COc1ccc(/C=C2\N=C(SC)N(c3ccccc3OC)C2=O)cc1`: the Potency is 12.6 µM (active).
On the same count and under the same terms, next, `CCC1CN(C(=O)N2CCC(C(=O)NCc3cccc(OC)c3OC)CC2)c2cc(C)ccc2O1` (stereo not given): 11.2 µM (active); `Cc1cc(/C=C2/SC(=O)NC2=O)c(C)n1-c1ccc(N2CCOCC2)cc1`: 12.6 µM (active).
For the molecule `O=C(Cc1n[nH]c(=O)c2ccccc12)OCc1c(Cl)cccc1Cl`, the “activity change, negative = inhibition” value was -5.11%.
As for `O=C(Cc1cccs1)NCCc1ccc(Cl)cc1`, the Potency was 5.62 µM (active).
With `O=C(Nc1ccc(S(=O)(=O)N2CCOCC2)cc1)c1ccc([N+](=O)[O-])o1`, the Potency is 3.55 µM (active).
For `COc1ccc(Nc2nnc(-c3ccccc3)c3ccccc23)cc1C(=O)N1CCCCC1`, the Potency is 2.82 µM (active).
Consider `CC(C)(C)Nc1nc(Cl)nc(NC2CCCCC2)n1`, for which the Potency is 12.6 µM (active).
As to `COc1cccc(Nc2ccc(N3CCCCC3)cc2)c1OC`, the Potency was 0.355 µM (active).
Same read-out and setting: next, `S=c1[nH]nc(COc2ccccc2)n1/N=C/C(Cl)=C/c1ccccc1`: 12.6 µM (active); `O=S1(=O)Nc2c(ccc3cccnc23)-c2ccccc21`: 1.58 µM (active); `Cc1cc(C(C)(C)C)cc(C)c1CCNC(=O)c1c(C)noc1C`: 10 µM (active).
Turning to `Cc1cccc(N2CCN(C3=NC(=O)C(Cc4ccccc4)S3)CC2)c1` (stereo not given), the Potency was 1.58 µM (active).
The same measure, in the same setting: next, `Cc1ccc(Cl)cc1Nc1nc(-c2sc(NC(=O)C(C)(C)C)nc2C)cs1`: 2.82 µM (active).
`CC(=O)Nc1ccc(OCc2cccc3ccccc23)cc1`: the Potency was 7.94 µM (active).
Turning to `N#CC(C#N)=C1C=CC=CN1/C(=C\c1ccco1)C(=O)c1ccc(-c2ccccc2)cc1`, the Potency is 12.6 µM (active).
Consider `O=C(/C(=C/c1ccc(Cl)cc1)c1nc2ccccc2[nH]1)c1ccccc1`, for which the Potency is 1.26 µM (active).
The same measure, in the same setting: next, `O=C(Nc1nnc(SCc2ccc(F)cc2)s1)c1ccccn1`: 2.82 µM (active).
Take `Cc1ccc(S(=O)(=O)Nc2cccc3cccnc23)cc1`: the Potency was 5.62 µM (active).
For the molecule `CCOC(=O)Cn1c(S(=O)(=O)Cc2cccc(F)c2)nc(-c2ccccc2)c1-c1ccccc1`, the Potency is 7.08 µM (active).
In the case of `Cc1cc(C)cc(NC(=O)c2cc(S(=O)(=O)NCc3ccco3)ccc2F)c1`, the “activity change, negative = inhibition” value was -53.2%.
For the molecule `Nc1nc(C2CC2)c(Sc2sc(N)nc2C2CC2)s1`, the “activity change, negative = inhibition” value was -23.1%.
As for `COc1cc([N+](=O)[O-])ccc1NC(=O)Nc1cccnc1`, the Potency was 10 µM (active).
For `O=C(C[n+]1ccccc1)Nc1ccc(Cl)c([N+](=O)[O-])c1`, the Potency was 7.08 µM (active).
In the case of `CCc1nc(Nc2ccncc2)c2oc3ccccc3c2n1`, the Potency was 3.98 µM (active).
For the molecule `COc1cc(/C=C2\COC/C(=C\c3cc(OC)c(OC)c(OC)c3)C2=O)cc(OC)c1OC`, the Potency was 2.51 µM (active).
Regarding `Cc1cccc(CS(=O)(=O)c2ncc(Cl)c(C(=O)Nc3c(C)cccc3C)n2)c1`, the “activity change, negative = inhibition” value was -31.5%.
In the case of `CSc1cccc(CN2CCC(Oc3cccc(C(=O)N4CCCC4)c3)CC2)c1`, the Potency is 12.6 µM (active).
In the case of `CC(=O)NC1=C(Nc2ccc(N(C)C)cc2)C(=O)c2ccccc2C1=O`, the Potency is 6.31 µM (active).
On to `CCCCSc1nnc(-c2cc3c(C(F)(F)F)nn(C)c3s2)n1C`, for which the Potency was 10 µM (active).
As for `Cc1nn(Cc2ccccc2Cl)c(C)c1C(=O)Nc1nnc(C2CC2)s1`, the Potency was 11.2 µM (active).
For `COc1ccc(CNCc2ccc3ccccc3c2)c(OC)c1`, the Potency is 11.2 µM (active).
Still for that read-out and setting: next, `CCOc1ccc2nc(C)cc(Nc3cccc([N+](=O)[O-])c3)c2c1`: 2 µM (active); `COc1ccc(OC)c(CNC(=O)c2ccc(C)c(NC(=O)C3=C(C)OCCS3)c2)c1`: 10 µM (active); `O=C(c1ccc([N+](=O)[O-])cc1)n1nc(-c2ccccc2)nc1NCc1ccc(F)cc1`: 10 µM (active).
For `Cc1ccc(C(=O)NCCn2ccc3ccccc32)cc1[N+](=O)[O-]`, the “activity change, negative = inhibition” value was -13.4%.
With `COc1cc2c(O)c3c(c(-c4ccc5c(c4)OCO5)c2cc1OC)C(=O)OC3`, the Potency was 6.31 µM (active).
On the same count and under the same terms, next, `CCCN1CCc2c(sc3nc(SCC)n(-c4ccccc4)c(=O)c23)C1`: 0.631 µM (active).
With `O=C(CNC(=O)c1ccco1)OCC(=O)c1ccccc1`, the “activity change, negative = inhibition” value was -20.9%.
In the case of `CCCCN(CCCNC(=O)c1ccc(CS(=O)(=O)c2ccc(OC)cc2)o1)Cc1ccccc1`, the Potency was 5.01 µM (active).
In the case of `O=C(O)CCCCCNc1nc(-c2ccccc2)nc2ccccc12`, the Potency was 10 µM (active).
Consider `CCn1nc(C)c(NC(=O)CC23CC4CC(CC(C4)C2)C3)c1C`, for which the “activity change, negative = inhibition” value is -11.8%.
As to `COCCNCC(=O)NC12CC3CC(CC(C3)C1)C2`, the “activity change, negative = inhibition” value is -4.43%.
In the case of `CCOC(=O)c1cc2c(nc1NC(=S)Nc1ccccc1)CC(C)(C)OC2`, the Potency was 12.6 µM (active).
As for `Cc1ccc(Nc2nc(=O)c3cccnc3s2)c(Br)c1`, the “activity change, negative = inhibition” value was -10.6%.
On to `CCC(=O)NC(=S)Nc1ccc(NC(=O)c2ccc(C)c([N+](=O)[O-])c2)cc1`, for which the Potency is 10 µM (active).
As to `c1ccc2c(c1)Nc1cc3ccccc3cc1S2`, the Potency is 3.98 µM (active).
Regarding `CC1(C)N=C(N)N=C(N)N1c1ccc(OCCCOc2ccccc2)c(Cl)c1`, the Potency was 11.2 µM (active).
Same read-out and setting: next, `CC1CCCCC1NC(=O)/C(C#N)=C/C=C/c1ccccc1[N+](=O)[O-]` (stereo not given): 4.47 µM (active).
On to `COc1ccccc1-c1cc(C(=O)N/N=C/c2cccs2)c2ccccc2n1`, for which the Potency was 6.31 µM (active).
As for `CC1CCN(CCNC(=O)C2CCN(S(=O)(=O)c3cccc4nsnc34)CC2)CC1`, the Potency was 7.94 µM (active).
Consider `Cc1nn(CCC(=O)NCc2ccc(N(C)C)cc2)c(=O)c2nn(-c3ccccc3)c(C)c12`, for which the Potency is 8.91 µM (active).
Same read-out and setting: next, `CC(Oc1cccc(Cl)c1)C(=O)Nc1cc(S(=O)(=O)N2CCOCC2)ccc1N1CCCCC1` (stereo not given): 3.98 µM (active); `Cc1ccc(-n2ncc3c(SCc4ccccn4)ncnc32)c(C)c1`: 14.1 µM (active).
For `Cc1ccnc(NCc2cccc3ccccc23)c1`, the Potency was 10 µM (active).
Regarding `CC(=O)/C=C/c1ccccc1Oc1c(F)c(F)nc(F)c1F`, the Potency is 3.16 µM (active).
With `CC(Oc1ccc(F)cc1)C(=O)Nc1ccc2ccccc2c1` (stereo not given), the “activity change, negative = inhibition” value was 1.14%.
In the case of `CCOC(=O)c1c(-c2ccc(F)cc2)csc1NC(=O)c1c(-c2ccccc2)noc1C`, the Potency is 7.08 µM (active).
`CC(C)(C)C(=O)NNC(=O)c1cc(C(C)(C)C)nn1Cc1ccccc1`: the Potency was 14.1 µM (active).
In the case of `COc1ccc2c(C)cc(Sc3nnnn3-c3ccccc3)nc2c1`, the Potency was 15.8 µM (active).
For the molecule `Cc1ccc(-n2c(SCC(=O)Nc3ncc(Cl)cc3Cl)nc3ccccc32)cc1`, the Potency was 11.2 µM (active).
`O=C(CN1CCN(c2ccc(F)cc2)CC1)Nc1ccc(S(=O)(=O)N2CCOCC2)cc1`: the Potency was 10 µM (active).
For the molecule `CC1CCN(C(=O)Cn2c(=O)oc3cc(S(=O)(=O)N4CCCCC4)ccc32)CC1`, the Potency was 12.6 µM (active).
Regarding `Fc1ccc2nc(Nc3nc4c(F)cc(F)cc4s3)sc2c1`, the Potency was 10 µM (active).
`COc1ccc(C(=O)NC2CC2)cc1OC1CCN(Cc2ccccc2)CC1`: the Potency is 14.1 µM (active).
As to `CC(=O)c1ccc[n+](CC(=O)NC(C)c2ccccc2)c1` (stereo not given), the Potency is 4.47 µM (active).
Regarding `Cc1ccccc1NC1=NCC(c2ccc([N+](=O)[O-])cc2)S1` (stereo not given), the Potency is 11.2 µM (active).
The same measure, in the same setting: next, `Cc1cc(C(=O)N(C)CC2CCCN(CCc3ccc(F)cc3)C2)c(C)o1` (stereo not given): 14.1 µM (active).
With `Cc1oc(=O)c(NC(=O)c2ccc(Cl)cc2)cc1C(=O)c1ccccc1`, the “activity change, negative = inhibition” value was -6.13%.
For `CN(C(=O)CN1C(=O)CCSc2ccc(S(=O)(=O)N3CCCC3)cc21)c1ccccc1`, the Potency was 7.94 µM (active).
Take `O=C(Nc1ccc2[nH]ncc2c1)c1ccc(F)cc1`: the “activity change, negative = inhibition” value was -10%.
With `COCCN(C(=S)Nc1ccc(OC)c(Cl)c1)C1CCN(C(C)C)CC1`, the Potency was 11.2 µM (active).
Consider `O=C(COC(=O)c1c2c(nc3ccccc13)CCN(Cc1ccccc1)C2)Nc1c(F)cccc1F`, for which the Potency was 5.01 µM (active).
